# In PubChem BioAssay AID2284143 (EPA ToxCast):
# Calls of active or inactive are those of the source. The calls were made as follows: active = hit-call score of the fitted dose curve at least 0.9, where 1 is the maximum; inactive = score below 0.9.
# Molecular target: human Adenosine Receptor A2A, ADORA2A (gene 135) (UniProt P29274)
# Assay: ERF_FR_GPCR_hADORA2A: Eurofins (ERF) G Protein-Coupled Receptor (GPCR) Radioligand Binding LeadHunter Assay for human Adenosine Receptor A2A Agonism, conducted at France lab site
# Procedure: ERF_FR_GPCR_hADORA2A is a biochemical, single-readout assay that uses extracted gene-proteins in a cell-free assay. Measurements were taken 2 hour after chemical dosing in a 96-well plate. See A2A Human Adenosine GPCR Binding (Agonist Radioligand) Assay, Cerep.ERF_FR_GPCR_hADORA2A is an assay component calculated from the ERF_FR_GPCR_hADORA2A assay. It is designed to measure radioligand binding using a type of binding reporter as detected by scintillation counting with radiometry technology.Data from the assay component ERF_FR_GPCR_hADORA2A was analyzed at the assay endpoint, ERF_FR_GPCR_hADORA2A, in the positive analysis fitting direction relative to DMSO as the negative control and baseline of activity. Using a type of binding reporter, gain-of-signal activity can be used to understand changes in binding as they relate to gene ADORA2A. To generalize the intended target to other relatable targets, this assay endpoint is annotated to the gpcr intended target family, where the subfamily is adenosine.
# Human cells are incubated for 60 minutes in room temprature, using [3H]CGS 21680 ligand at 6 Kd (nM) with NECA control inhibitor.Test Sample Requirements: Minimum for 1) Screen: 60 ul of 10 mM stock -OR- 1 mg (pre-weighed) for […] uM final testing. 2) Dose Response: 90 ul of 10 mM stock -OR- 1 mg (pre-weighed) for a top concentration at 10 uM.
# Sequence of human Adenosine Receptor A2A, ADORA2A (gene 135) (P29274 whole entry, looked up): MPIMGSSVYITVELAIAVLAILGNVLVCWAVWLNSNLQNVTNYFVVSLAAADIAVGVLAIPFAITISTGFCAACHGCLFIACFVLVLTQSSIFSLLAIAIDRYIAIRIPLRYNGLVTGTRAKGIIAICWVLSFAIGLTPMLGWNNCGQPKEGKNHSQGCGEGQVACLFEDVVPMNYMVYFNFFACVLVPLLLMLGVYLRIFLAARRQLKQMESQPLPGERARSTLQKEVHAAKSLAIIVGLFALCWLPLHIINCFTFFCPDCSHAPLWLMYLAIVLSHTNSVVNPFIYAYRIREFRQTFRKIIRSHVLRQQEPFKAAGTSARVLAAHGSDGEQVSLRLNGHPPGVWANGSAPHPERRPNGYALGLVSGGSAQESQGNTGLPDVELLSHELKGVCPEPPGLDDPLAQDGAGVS
row,SMILES,AC50
1,O=C(/C=C/c1ccc(O)cc1)CC(=O)/C=C/c1ccc(O)cc1,421 nM (active)
